Experiment [1] addresses Bromodomain-containing protein 4 (Homo sapiens) (UniProt O60885). To be noted: Compound concentration 10.0 uM, Protein concentration 2.0 uM.
Experiment [2] deals with T1, Transcription intermediary factor 1-alpha (Homo sapiens) (UniProt O15164).
T1 sequence (whole entry): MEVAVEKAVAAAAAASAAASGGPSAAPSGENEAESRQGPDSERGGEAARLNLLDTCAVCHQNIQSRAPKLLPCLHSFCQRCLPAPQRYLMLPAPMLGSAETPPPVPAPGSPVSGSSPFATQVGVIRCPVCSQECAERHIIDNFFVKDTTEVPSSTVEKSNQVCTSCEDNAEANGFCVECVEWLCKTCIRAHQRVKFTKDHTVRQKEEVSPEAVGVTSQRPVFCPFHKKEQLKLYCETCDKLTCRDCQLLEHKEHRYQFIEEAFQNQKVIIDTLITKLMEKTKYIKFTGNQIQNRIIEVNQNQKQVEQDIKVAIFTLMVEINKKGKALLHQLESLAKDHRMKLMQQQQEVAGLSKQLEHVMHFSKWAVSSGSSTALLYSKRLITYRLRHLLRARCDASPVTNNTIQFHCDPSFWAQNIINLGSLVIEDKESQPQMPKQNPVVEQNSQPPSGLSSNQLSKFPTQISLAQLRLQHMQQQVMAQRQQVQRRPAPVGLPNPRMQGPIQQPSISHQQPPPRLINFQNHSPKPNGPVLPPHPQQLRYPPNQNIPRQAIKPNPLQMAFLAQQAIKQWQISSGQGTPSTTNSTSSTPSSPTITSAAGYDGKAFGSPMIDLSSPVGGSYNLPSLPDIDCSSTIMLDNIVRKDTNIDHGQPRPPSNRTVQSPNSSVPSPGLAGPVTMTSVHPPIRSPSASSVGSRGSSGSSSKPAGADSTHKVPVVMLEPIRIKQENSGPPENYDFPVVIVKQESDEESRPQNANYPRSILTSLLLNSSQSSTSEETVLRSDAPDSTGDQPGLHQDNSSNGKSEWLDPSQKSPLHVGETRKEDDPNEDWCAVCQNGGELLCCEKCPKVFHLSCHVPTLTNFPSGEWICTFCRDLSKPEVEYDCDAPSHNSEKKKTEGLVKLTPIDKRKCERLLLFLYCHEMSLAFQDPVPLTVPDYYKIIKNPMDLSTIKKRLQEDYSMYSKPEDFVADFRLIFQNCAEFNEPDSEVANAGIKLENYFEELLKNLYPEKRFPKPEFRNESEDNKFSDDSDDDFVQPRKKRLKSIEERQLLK
The settings on record: Compound concentration 10.0 uM, Protein concentration 2.0 uM.

“And” between values parts separate entries of the source, which are not always exact repeats. Identical values can stand only once.

The term ΔTm denotes the change in melting temperature against a reference sample. For the compound `COc1cc2c(cc1NS(=O)(=O)c1ccc(Br)cc1C)n(C)c(=O)n2C`, the ΔTm was 1.42 °C and 2.26 °C in experiment [1]; 2.87 °C in experiment [2].

Values taken from ChEMBL document CHEMBL4649982, “Selective targeting of Bromodomains of the Bromodomain-PHD Fingers family impairs osteoclast differentiation” (ACS Chem Biol, 2017).
